Source: PubChem BioAssay
Only some compounds are listed: those with a hit (about 19% of all), similar ones and a draw of the others.
Giardia killer: Giardia lamblia killing. Giardia lamblia trophozoite viability. activity change, % at 7.66 µM, hits read low. hit rate 0.15% among 340,000; in the data active means activity change below about -80%; inconclusive means between about -30% and that limit;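 further: parasites exposed to compound for two days anaerobically before the ATP read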
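Anaerobic 48 hrs incubation at 37 deg C of 100 trophozoites/well with test compounds; ATPLite 1-Step luminescence, 15-30 min RT, reports cellular ATP as viability.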
DT40 TDP1 CPT: DT40-hTDP1 cell growth loss with CPT | chicken DT40 Tdp1-/-;hTDP1 cells + 20 nM CPT, ATP luminescence, 48 h | Potency, µM (titrated, usually from 46.2 µM), inactives show top-dose activity change, negative = growth inhibition, hits mostly inhibitors | hit rate 12% among 420,000; further: potency means the concentration at half of the fitted maximal effect; nearly all actives have a fitted effect of over 55% in size
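Chicken DT40 Tdp1-/- cells stably complemented with human TDP1 were seeded at 400 cells/well in medium containing 20 nM camptothecin, exposed to pin-transferred compounds, and grown at 37 °C for at least 48 hr. Viability was read as ATP luminescence.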
TDP1 cell noCPT: qHTS for Inhibitors of human tyrosyl-DNA phosphodiesterase 1 (TDP1): qHTS in cells in absence of CPT. hit rate 15% among 420,000. DT40 Tdp1-/- hTDP1 cells, no CPT, ATP luminescence, 48 h. Potency, µM (doses to about 46.2 µM), without a hit: top-dose activity change, negative = growth inhibition, usual class: inhibitors. AID 686978, 2013; further: potency means the concentration at half of the fitted maximal effect; nearly all actives have a fitted effect of over 55% in size
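Stably hTDP1-transfected Tdp1-null chicken DT40 cells were treated with library compounds minus camptothecin and grown for at least 48 hr at 37 °C, after which cellular ATP was quantified by luminescence.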
TDP1 block: TDP1 (human) enzyme inhibition. Q9NUW8. recombinant TDP1, AlphaScreen DNA substrate cleavage. Potency, µM (top dose mostly 130 µM), for inactives: at the top dose activity change, negative = inhibition, hits mostly inhibitors. hit rate 0.28% among 350,000. AID 485290; further: potency means the concentration at half of the fitted maximal effect; nearly all actives have a fitted effect of over 40% in size
Target sequence (Q9NUW8 whole entry, looked up): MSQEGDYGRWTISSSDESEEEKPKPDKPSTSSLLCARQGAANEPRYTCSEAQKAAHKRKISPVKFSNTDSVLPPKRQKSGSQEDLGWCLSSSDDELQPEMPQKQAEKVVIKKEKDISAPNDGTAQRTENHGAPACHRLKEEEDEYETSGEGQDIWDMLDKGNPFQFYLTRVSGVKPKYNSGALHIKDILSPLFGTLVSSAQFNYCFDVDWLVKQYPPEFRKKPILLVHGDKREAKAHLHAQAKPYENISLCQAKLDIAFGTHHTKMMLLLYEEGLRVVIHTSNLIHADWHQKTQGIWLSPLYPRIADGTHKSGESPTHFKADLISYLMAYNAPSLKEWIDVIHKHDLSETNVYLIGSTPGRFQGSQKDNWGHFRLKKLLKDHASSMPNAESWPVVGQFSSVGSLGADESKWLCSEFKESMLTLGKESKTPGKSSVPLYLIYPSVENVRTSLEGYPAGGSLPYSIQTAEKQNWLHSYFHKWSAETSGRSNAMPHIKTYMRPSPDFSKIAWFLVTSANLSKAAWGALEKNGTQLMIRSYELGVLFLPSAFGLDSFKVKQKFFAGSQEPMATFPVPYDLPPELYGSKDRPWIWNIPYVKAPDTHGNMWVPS
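Steps: enzyme plus compound, 15 min RT; add biotin/phosphotyrosine-FITC oligonucleotide (15 nM final), react 5 min; add donor/acceptor beads (10 ug/ml final), 10 min; read AlphaScreen. Tdp1 at 1 nM final.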
ELG1 repair inh: blocks ELG1-dependent DNA repair in HEK293T cells. Potency, µM (titrated, usually from 46.1 µM), without a hit: at the top dose activity change, negative = inhibition, actives largely listed as inhibitors. HEK293T ELG1-luciferase reporter, luminescence, 16 h; DNA damage induced by 5-fluorouridine. hit rate 2.3% among 330,000; further: potency means the concentration at half of the fitted maximal effect; nearly all actives have a fitted effect of over 55% in size
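HEK293T cells expressing luciferase-tagged ELG1 (2,000/well) received 5-Fluorouridine plus compound or DMSO for 16 hr at 37 °C. Luciferase was read by ONE-Glo luminescence after 30 min at room temperature.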
IL1B secr inh: blocks inflammasome-driven IL-1 beta release | THP-1 LPS/ATP IL-1B secretion, AlphaLISA, 16 h; hits give low values | activity change, % at 57.5 µM | hit rate 4.7% among 360,000 | AID 743279; in the data active means activity change below about -50%; inconclusive means mostly about -30% to -49%
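THP-1 cells pretreated 1 hr with compounds (up to 57.5 uM final), then stimulated with LPS (250 ng/mL final) plus ATP (1.25 mM final); secreted IL-1B measured by AlphaLISA after 16 hr, decreased signal indicating inhibition.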
* marks the source's active call; other numbers are inactive results; ? = inconclusive; nt = not tested or not shown; [ ] = another dose, or the depositor's remark. Unless noted, the call rests on the fitted dose curve; in most records, active means well fitted curve in the direction sought with a large enough effect; inconclusive means small, poorly fitted or top-dose-only effect, or another doubt; inactive means no such curve, though single readings can be large; an effect the other way counts as inactive or inconclusive. On the % scale 0 is the no-effect control and ±100 the full control effect.

SMILES	Giardia killer	DT40 TDP1 CPT	TDP1 cell noCPT	TDP1 block	ELG1 repair inh	IL1B secr inh
CCCOc1ccc(N2C(=O)CC(SC(=N)N3N=C(c4ccccc4)CC3c3ccccc3)C2=O)cc1 (centres undefined)	-7	18µM*	18µM*	7%	?	0
Cc1ccc2[nH]c(C)cc(=S)c2c1	20	13µM*	16µM*	1%	-9%	-69*
CC(=O)c1sc(NC(=O)CCS(=O)(=O)c2ccc(C)cc2)nc1C	13	9.2µM*	18µM*	2%	10%	-107*
COc1ccc(C(=O)Nc2ccc3nc(SCC(=O)N4CCc5ccccc54)sc3c2)cc1	nt	2.9µM*	5.2µM*	-2%	nt	nt
COc1ccc(CCNC(=O)C(C)n2c(=O)cc(-c3ccccc3)c3c(C)nn(C)c32)cc1OC (centres undefined)	nt	?	?	11%	nt	nt
CCOC(=O)C1CCN(C(=O)Cn2ncc3c4ccccc4n(Cc4ccccc4F)c3c2=O)CC1	nt	3.3µM*	4.6µM*	3%	nt	nt
CCN(CC(=O)Nc1cc(Cl)ccc1C)C(=O)C1CCN(c2ncnc3sc(C)c(C)c23)CC1	nt	18µM*	6.5µM*	nt	nt	-12
CCCCCOc1ccc(CSC(=N)N)cc1[N+](=O)[O-]	-1	15µM*	16µM*	4%	?	-105*
COc1cccc(/C=N/NC(=O)CSc2ccccc2C)c1O	11	1.2µM*	1.3µM*	8%	-19%	46
CC(CN1CCOCC1)OC(=O)c1ccccc1Br (centres undefined)	10	-1%	-29%	0%	23%	8
CCSc1oc(-c2cccs2)nc1S(=O)(=O)c1ccccc1	-13	?	?	0%	1%	0
CCNc1nnc(-c2ccccc2OC)s1	9	-18%	3%	0%	?	0
COc1ccc(Br)c(C(=O)Nc2nc3ccccc3[nH]2)c1	12	-25%	5.2µM*	nt	?	2
CSc1ccc(CN2CCC2(C)C(=O)NC2CCc3ccccc32)cc1 (centres undefined)	nt	?	16µM*	nt	nt	-1
COc1cccc2c(Nc3ccccc3C)cc(C)nc12	-12	18µM*	13µM*	5%	-10%	-101*
CCNC(=S)Nc1ccc(N(c2ccccc2)C(C)C)cc1	-4	26µM*	21µM*	2%	20%	-20
O=C(Nc1nc2ccccc2[nH]1)C1CCCC1	?	-4%	-19%	?	?	?
CC1=C(C(=O)Nc2ccc(Cl)cc2)C(c2ccccc2C)n2ncc(C(=O)Nc3ccc(C)cc3)c2N1 (centres undefined)	nt	7.3µM*	7.3µM*	0%	nt	nt
CCC1CCCCN1Cc1c(O)ccc2c(=O)c(-c3ccccc3)coc12 (centres undefined)	-8	7.3µM*	10µM*	nt	?	3
COc1ccccc1OCCN1CSC(=S)N(C)C1	9	1.2µM*	1.8µM*	4%	?	-107*
COC(=O)C1=CN(c2ccc(F)cc2)C=C(C(=O)OC)C1c1cccc(Br)c1	2	23µM*	?	-13%	-16%	?
COC(=O)c1ccc(CSc2nc3ccccc3c(=O)n2CC(C)C)o1	-3	?	?	-2%	-21%	6
O=C(CN1CCOCC1)N/N=C/c1ccc(C(=O)O)cc1	10	-5%	19%	-8%	?	-12
CSc1nnc(SCC#N)s1	9	18%	-3%	4%	13%	-14
CCOC(=O)C1=C[C@@H](CC)N(S(=O)(=O)c2ccc([N+](=O)[O-])cc2)[C@H]1c1ccccc1	nt	21µM*	?	nt	nt	22
SMILES	Giardia killer	DT40 TDP1 CPT	TDP1 cell noCPT	TDP1 block	ELG1 repair inh	IL1B secr inh
Cc1cccc(NC(=S)NC(NC(=O)OCc2ccccc2)C(Cl)(Cl)Cl)c1 (centres undefined)	-13	23µM*	?	3%	-21%	-3
Cc1ccc(-c2[nH]c3ccccc3c2SCCNC(=O)c2ccc(S(=O)(=O)N(C)C)cc2)cc1	nt	5.8µM*	5.8µM*	6%	nt	nt
CCN(CCO)c1ccc(NC(=S)Nc2cccc(S(=O)(=O)N(C)C)c2)cc1	-15	-13%	?	0%	?	29
C=CCSc1nc2ccccc2c(=O)n1Cc1ccccc1	22	23%	-10%	0%	?	0
COc1ccccc1N1CCN(C(=O)c2cccc(S(=O)(=O)N3CCCCCC3)c2)CC1	-7	?	18µM*	1%	13µM*	4
Cc1ccc(-c2nc(SCCOc3ccccc3C)n3[nH]c(=O)cc3n2)cc1	nt	23µM*	26µM*	5%	nt	nt
CN(C)c1nc(N/N=C/c2c[nH]c3ccccc23)nc(N2CCOCC2)n1	72	?	?	-1%	-23%	?
COc1ccc(NS(=O)(=O)c2ccc(C(=O)N3CCN(c4ccc(F)cc4)CC3)cc2)cc1	6	10µM*	4.6µM*	3%	?	-25
COc1ccc(NC(=O)c2cc(Br)c(Br)s2)cn1	-2	0%	?	-3%	4%	-53*
C[C@H]1/C=C\CC(=O)NCc2cccc(c2)CNC(=O)N[C@H]1c1ccccc1	nt	nt	nt	5%	nt	nt
CCc1ccc(OCc2ccc(C(=O)OC)o2)cc1	9	0%	6%	nt	?	9
CCn1cc(C(=O)NC2CCCc3c2cnn3-c2cccc(C)c2C)cn1 (centres undefined)	nt	nt	nt	0%	?	nt
CCOc1cc(N2CCOCC2)c(OCC)cc1NC(=O)CN1CCC(Cc2ccccc2)CC1	0	23µM*	?	2%	?	?
CC[C@@]1(C(=O)OC)N[C@H](CN(C)S(=O)(=O)c2ccc(OC(F)(F)F)cc2)[C@@H]2C(=O)N(C)C(=O)[C@@H]21	19	-29%	-1%	-1%	0%	1
COc1ccc(NS(=O)(=O)c2ccc3c(c2)[C@H]2C=CC[C@H]2[C@@H](c2ccc(C(=O)O)cc2)N3)cc1	1	?	?	nt	?	3
COC(=O)c1ccc(NC(=O)Cc2ccc(F)cc2)cc1	2	?	?	4%	-1%	-1
COCC(=O)Nc1cc(C(=O)N2CCCC(C(C)=O)C2)cc2nc(-c3ccccc3)n(C)c12 (centres undefined)	nt	5%	1%	nt	nt	nt
CC1=C(C(=O)N(C(C)C)C(C)C)CC(CC(=O)NC2CC2)C(=O)N1CCC1=CCCCC1 (centres undefined)	nt	16µM*	?	nt	nt	42
CC(OC(=O)c1ccc2c(c1)NC(=O)CS2)C(=O)c1ccc(F)cc1 (centres undefined)	5	-9%	-19%	-4%	?	-56*
CCSc1ccc([C@@H]2[C@@H]3C(=O)N(CC)C(=O)[C@@H]3[C@]3(C(=O)OC)CCCN23)cc1	10	?	23µM*	6%	15%	16
